In the library only some 7.4% were active in any assay of this set; here they are far more common.
SMN2 splice enh: qHTS Assay for Enhancers of SMN2 Splice Variant Expression; HEK293 SMN2-luciferase splicing reporter, luminescence, 30-36 h; Potency, µM (series often up to 46.1 µM), inactives show at the top dose activity change, positive = activation, usual class: activators; 210,000 tested, 2.8% active; note: % of control where 0% means no effect; nearly all actives have a fitted effect of over 55% in size
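HEK293 cells carry an SMN2 […]–luciferase reporter in which exon 7 inclusion puts luciferase in frame. Cells were plated 10-12 h before compound addition, then incubated 30-36 h at 37C. ONE-Glo luminescence was read; sodium butyrate at 4.5 mM final served as control.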
FLuc modulator: qHTS profiling assay for firefly luciferase inhibitor/activator using purifed enzyme and Km concentrations of substrates (counterscreen for miR-21 project) | Luciferin 4-monooxygenase (Photinus pyralis), P08659 | 360,000 tested, 6.9% active | Potency, µM (titrated, usually from 57.5 µM), without a hit: at the top dose activity change, negative = inhibition, most hits filed as inhibitors | purified FLuc, Km substrates, luminescence inhibition;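 note: plate controls were vehicle for no effect and reference inhibitor for full effect; nearly all actives have a fitted effect of over 55% in size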
Target sequence (P08659 whole entry, looked up): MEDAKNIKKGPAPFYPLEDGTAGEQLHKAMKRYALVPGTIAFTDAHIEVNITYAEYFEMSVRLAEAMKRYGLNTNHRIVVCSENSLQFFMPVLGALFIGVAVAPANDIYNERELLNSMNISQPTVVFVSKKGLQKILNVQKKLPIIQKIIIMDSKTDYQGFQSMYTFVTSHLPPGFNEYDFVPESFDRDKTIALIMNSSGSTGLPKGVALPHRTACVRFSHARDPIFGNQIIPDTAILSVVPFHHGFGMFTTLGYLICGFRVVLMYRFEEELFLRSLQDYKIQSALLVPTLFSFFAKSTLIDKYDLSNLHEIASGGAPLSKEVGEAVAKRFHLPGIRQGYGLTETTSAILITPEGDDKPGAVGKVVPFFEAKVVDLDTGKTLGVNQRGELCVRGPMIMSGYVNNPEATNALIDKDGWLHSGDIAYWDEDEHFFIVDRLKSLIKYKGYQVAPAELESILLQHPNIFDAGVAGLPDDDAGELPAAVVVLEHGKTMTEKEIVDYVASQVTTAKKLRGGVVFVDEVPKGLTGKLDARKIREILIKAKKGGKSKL
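Purified P. pyralis luciferase, 10 nM final, with Km-level 10 uM D-luciferin and 10 uM ATP in 50 mM Tris acetate pH 7.5, 10 mM Mg acetate, 0.01% Tween-20, 0.05% BSA; 6-point qHTS titration about 60 µM downward; luminescence read.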
ELG1 genotox: qHTS screen for small molecules that induce genotoxicity in human embryonic kidney (HEK293T) cells expressing luciferase-tagged ELG1 | HEK293T ELG1-luciferase reporter, luminescence, 16 h | Potency, µM (top dose mostly 46 µM), for inactives: at the top dose activity change, positive = activation, most hits filed as activators | 330,000 tested, 1.3% active; note: % of control where 0% means no effect; nearly all actives have a fitted effect of over 60% in size
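Reporter readout depends on ELG1 protein level, which increases with genetic stress. After 16 hr compound exposure at 37 °C, luciferase activity was quantified using ONE-Glo.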
Luc counter: Counterscreen for Luciferase (Kinase-Glo TM) Inhibition. Luciferin 4-monooxygenase (Photuris pensylvanica), Q27757. 200,000 tested, 0.28% active. Potency, µM (titrated, usually from 38.3 µM), for the others: at the highest dose activity change, negative = inhibition, actives largely listed as inhibitors. Kinase-Glo luciferase, ATP luminescence, 8 min; note: % is set by controls: 0 for no effect and ±100 for the full control effect; nearly all actives have a fitted effect of over 60% in size
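Substrate mix (final 50 mM imidazole pH 7.2, 50 mM KCl, 7 mM MgCl2, 10 uM ATP, 0.01% Tween 20, 0.05% BSA) plus pin-tool compound, then Kinase-Glo detection mix; 8 min ambient, luminescence read.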
NPC1 promoter act: qHTS Assay for NPC1 Promoter Activators | Huh7 NPC1 promoter luciferase reporter, 24 h | Potency, µM (highest dose often 9.22 µM), for inactives: top-dose activation, actives largely listed as activators | 320,000 tested, 2.4% active; note: % of control where 0% means no effect; nearly all actives have a fitted effect of over 60% in size
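Stable NPC1-promoter luciferase Huh7 line; cpd (DMSO) 24 h, 37 °C, 5% CO2; Amplite luciferase reagent 10 min RT; luminescence readout. qHTS format.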
Rab9 promoter act: qHTS Assay for Rab9 Promoter Activators | AID 485297, 2010 | 320,000 tested, 2.8% active | Huh7 Rab9 promoter-luciferase reporter, luminescence, 24 h | Potency, µM (highest dose often 9.22 µM), for the others: at the top dose activation, negative = inhibition, actives largely listed as activators; note: % of control where 0% means no effect; nearly all actives have a fitted effect of over 60% in size
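Rab9 promoter-driven luciferase in stably transfected Huh7 cells; 1500 cells/well rested 2 h, exposed to compound in DMSO for 24 h at 37 °C, 5% CO2. Luminescence read 10 min after adding luciferase reagent at ambient temperature.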
An asterisk follows results filed as active; ? = inconclusive; . = not tested or not shown; [ ] = remark or other dose. Calls come from the whole dose curve; as a rule, active = well fitted curve in the direction sought with a large enough effect; inconclusive = small, poorly fitted or top-dose-only effect, or another doubt; inactive = no such curve, though single readings can be large; an effect the other way counts as inactive or inconclusive. Potency is the fitted concentration of half-maximal effect.

SMILES	SMN2 splice enh	FLuc modulator	ELG1 genotox	Luc counter	NPC1 promoter act	Rab9 promoter act
COc1cccc(/C=C/C(=O)OCC(=O)c2c[nH]c3ccccc23)c1OC	-15%	-11%	0%	2%	-2%	1%
CC(=O)Nc1ccc(S(=O)(=O)NCC(=O)OCC(=O)N2CCN(c3ccccc3)CC2)cc1	-3%	?	-1%	2%	-3%	0%
COc1ccc(-n2nnc3c(SCC(=O)NCC4CCCO4)ncnc32)cc1 (stereo not drawn)	0%	11µM*	2%	-9%	-4%	-2%
COC(=O)Cc1ccc(NC(=O)c2ccc(NC(=O)c3ccco3)cc2)cc1	-45%	-2%	2%	1%	-4%	7%
CCOc1ccccc1/C=N/NC(=O)c1cccc(S(=O)(=O)N2CCOCC2)c1	10%	-7%	4%	-1%	-5%	-2%
COC(=O)c1ccccc1NC(=O)COc1ccccc1[N+](=O)[O-]	-14%	-17%	0%	-1%	4%	8%
c1ccc2nc(-c3nccs3)ccc2c1	17%	13µM*	?	-3%	24%	?
CC(=O)Nc1cccc(NC(=O)Nc2ccc(C)c(Cl)c2)c1	?	2.1µM*	6%	0%	10%	30%
O=C(Nc1ccccc1)c1ccc(-c2ccc(F)cc2)s1	?	?	7.3µM*	-5%	?	?
Cc1ccc(OCc2cc(C(=O)N(C)CCc3ccccn3)no2)cc1C	.	13µM*	10%[9.26 µM]	.	?	3.5µM*
N#Cc1c(Cl)nc2c(c1C#N)CCCC2	.	-2%	1%	.	2%	-6%
O=C(c1csnn1)N1CCC2(CCCN(Cc3cc(C(F)(F)F)cc(C(F)(F)F)c3)C2)CC1	-6%	.	.	-2%	.	.
O=C(Nc1ccc(Br)cc1)C1CCCN(C2=NS(=O)(=O)c3ccccc32)C1 (stereo not drawn)	.	3%	0%	.	-2%	-5%
CCOc1ccc(NC(=O)NCCc2c(C)nn(C)c2C)cc1	.	-3%	.	.	.	.
Cc1occc1C(=O)N=Nc1c(O)n(C)c2ccccc12	2.8µM*	1.7µM*	?	-30%	?	?
CC1CC(C)(C)CC2(C1)NC(=O)N(CC(=O)N1CCN(S(=O)(=O)c3cccs3)CC1)C2=O (stereo not drawn)	.	4%	-1%	.	-2%	-6%
CC1(c2ccccc2)NC(=O)N(CC(=O)Nc2ccc(N3CCOCC3)cc2)C1=O (stereo not drawn)	.	.	2%	.	.	.
CN(CC(=O)Nc1ccccc1Br)C(=O)CNC(=O)c1ccc(Oc2ccccc2)cc1	.	15µM*	0%	.	18%	2%
NC(=O)c1ccccc1NC(=O)c1ccc(-c2ccc(Br)cc2)o1	14%	.	.	.	.	.
Clc1cccc(CN2CCCCCCC2)c1Cl	6%	6%	1%	2%	-1%	-9%
O=C(Nc1ccc(F)c(Cl)c1)c1ccc2c(c1)OCO2	.	4.8µM*	?	.	1.8µM*	1.3µM*
Cc1cc(C)c(C#N)c(SCC(=O)Nc2ccccc2C(N)=O)n1	13µM*	12µM*	?	1%	2µM*	1.3µM*
COc1ccc(-c2cnc(-c3cccnc3)o2)cc1	11µM*	.	.	-1%	.	.
Cc1ccc(SCC(=O)NCC2CCCO2)cc1 (stereo not drawn)	.	-6%	4%	2%	4%	6%
Cc1noc(C)c1COc1ccc(C(=O)Nc2nnc(CC(C)C)s2)cc1	.	-2%	2%	.	-9%	-18%
SMILES	SMN2 splice enh	FLuc modulator	ELG1 genotox	Luc counter	NPC1 promoter act	Rab9 promoter act
Cc1ccc(NC(=O)CSc2nnnn2C2CCCC2)cc1S(=O)(=O)N1CCOCC1	.	3%	-3%	.	0%	2%
C=CCc1ccc(OCCOc2cccc3ccc(C)nc23)c(OC)c1	7%	11µM*	-6%	-3%	-2%	3%
COc1ccccc1C(=O)N(c1ccc(C)cc1)S(=O)(=O)c1ccc(Cl)cc1	-23%	5%	.	.	.	.
O=C(Nc1cccc(F)c1)NC1CCCCC1	18µM*	24µM*	?	-2%	?	?
C/C=C\C=C/C(=O)Nc1cccc(C2=NOC3(C2)C[C@H](C(N)=O)N(C(=O)CC)C3)c1 (stereo partly drawn)	.	19µM*	0%	.	1%	3%
COc1ccc(C(=O)N2CCC3(CCN(Cc4ccncc4)CC3)CC2)cc1	-7%	.	.	-2%	.	.
Cc1cccc(-c2nc(C#N)c(NC3CCCCC3)o2)c1	10µM*	7.6µM*	?	-1%	2.5µM*	1.8µM*
COc1ccc(Nc2cc(C(=O)NCc3cccnc3)c3ccccc3n2)c(OC)c1	-8%	11µM*	-6%	-2%	1%	-9%
COc1ccc(CCN(Cc2cccs2)S(=O)(=O)c2ccc(S(=O)(=O)N(C)C3CCCCC3)cc2)cc1OC	-50%	0%	0%	6%	-15%	-21%
COc1ccc(CNC(=O)c2cnc(N(C)C)nc2)cc1	.	-1%	.	.	.	.
O=C(COC(=O)c1cccc(S(=O)(=O)N2CCOCC2)c1)c1ccccc1	.	13µM*	-3%	.	-4%	-2%
Cc1cc(C)cc(OCC(=O)Nc2ccc(-n3cnnn3)cc2)c1	.	4%	9%	.	-6%	-7%
Cc1ccc2nc(-c3ccc(N4C(=O)CC(N5CCC(C(N)=O)CC5)C4=O)cc3)sc2c1 (stereo not drawn)	11%	2.7µM*	?	1%	5%	1%
Cn1c(/C=N/O)nc2ccccc21	.	-3%	4%	.	7%	13%
Nc1nnc(SCC(=O)Nc2ccc(Cl)cc2)s1	.	-1%	.	.	.	.
Cc1cc(C(=O)OC(C)C(=O)Nc2nc(-c3ccccc3)cs2)c(C)o1 (stereo not drawn)	29%	3%	2%	1%	-2%	-3%
COc1ccc2nc(N3CCC(C)CC3)c(C#N)cc2c1	20µM*	11µM*	?	3%	?	4µM*
CCS(=O)(=O)NCc1cn2c(C)csc2n1	2%	-1%	3%	-5%	5%	-4%
CC(C)C(=O)N1CCN(c2nc(-c3ccc(Cl)cc3)cs2)CC1	.	-1%	3%	0%	-6%	-6%
Cc1nn(-c2ccccc2)c(N)c1N=Nc1cccnc1	13µM*	13µM*	18µM*	-1%	?	?
Cc1cc(NC(=O)Nc2ccccc2Cl)no1	.	15µM*	7%	.	19%	28%
Cc1cc(C(=O)CN2C(=O)C3CC=CCC3C2=O)c(C)n1-c1ccccc1 (stereo not drawn)	-58%	0.67µM*	?	-6%	0.56µM*	0.71µM*

Compound activity as filed in PubChem BioAssay.
